Targets with a hit are over-represented here; the source holds about 8,800 in all. About 0.5% of all pairs of compound and target were hits.
Columns and labels:
Assay in all cases: log2 fold change, soluble protein after heating vs DMSO (PISA); higher = thermal stabilisation; K562 lysate, 10 uM; active = over 0.2 and 3.5 SD of the protein, either way, in both replicates (recomputed)
[1] = compound: NCC(=O)Nc1ccc(-n2nc(C(F)(F)F)cc2-c2ccc3c(ccc4ccccc43)c2)cc1
In short: (§1)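 Soluble protein was defined as the supernatant remaining after 21,000xg for 90 min, following pooling of heated aliquots and adjustment to 0.5% NP-40 at 4°C. Before that, crude K562 extract at 1 mg/mL protein in PBS pH 7.4 with 1 mM MgCl2 was treated with 10 μM compound for 30 min and heated for 3 min across 48°C-58°C. Quantification used TMTpro 16plex LC-MS/MS with channel sums equalised, and values are log-two fold changes in thermal stability relative to solvent controls from duplicates.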

[2] = compound: O=C(CCCCCCC(=O)Nc1ccccc1)NO [vorinostat]
In short: as §1

[3] = compound: O=C(O)c1ccc2c(c1)nc(Nc1cccc(Cl)c1)c1ccncc12 [silmitasertib]
In short: as §1

[4] = compound: O=C1NC(=O)C(c2cnc3ccccn23)=C1c1cn2c3c(cc(F)cc13)CN(C(=O)N1CCCCC1)CC2
In short: as §1

[5] = compound: c1cn2cc(-c3ccc4cn[nH]c4c3)nc(Nc3ccc(N4CCOCC4)cc3)c2n1 [entospletinib]
In short: as §1

Measured: log2 fold change

NEBL isoform 2 (UniProt O76041)
inactive: [1] -0.019 | [2] 0.146 | [3] -0.019 | [4] -0.016 | [5] -0.01

NUP160 (UniProt Q12769)
inactive: [1] -0.036 | [3] 0.082 | [4] 0.022 | [5] 0.009
active: [2] -0.291

MTMR6 (UniProt Q9Y217)
inactive: [1] -0.018 | [3] 0.027 | [4] -0.027 | [5] 0.003
active: [2] -0.276

NAP1L5 (UniProt Q96NT1)
UniProt Q96NT1, sequence (Q96NT1 whole entry, looked up): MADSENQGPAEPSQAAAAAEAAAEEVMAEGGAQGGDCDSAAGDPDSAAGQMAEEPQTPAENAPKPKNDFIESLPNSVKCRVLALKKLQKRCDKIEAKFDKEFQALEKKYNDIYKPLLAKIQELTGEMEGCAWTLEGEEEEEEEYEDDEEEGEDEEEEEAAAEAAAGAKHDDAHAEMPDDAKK
inactive: [1] 0.023 | [2] 0.059 | [3] 0.033 | [4] -0.049 | [5] 0.071

NMRAL1 (UniProt Q9HBL8)
inactive: [1] -0.023 | [2] -0.009 | [3] 0.047 | [4] -0.04 | [5] 0.012

NBN (UniProt O60934)
inactive: [1] -0.009 | [3] 0.023 | [4] -0.008 | [5] -0.005
active: [2] -0.21

NACC1 (UniProt Q96RE7)
UniProt Q96RE7, sequence (Q96RE7 whole entry, looked up): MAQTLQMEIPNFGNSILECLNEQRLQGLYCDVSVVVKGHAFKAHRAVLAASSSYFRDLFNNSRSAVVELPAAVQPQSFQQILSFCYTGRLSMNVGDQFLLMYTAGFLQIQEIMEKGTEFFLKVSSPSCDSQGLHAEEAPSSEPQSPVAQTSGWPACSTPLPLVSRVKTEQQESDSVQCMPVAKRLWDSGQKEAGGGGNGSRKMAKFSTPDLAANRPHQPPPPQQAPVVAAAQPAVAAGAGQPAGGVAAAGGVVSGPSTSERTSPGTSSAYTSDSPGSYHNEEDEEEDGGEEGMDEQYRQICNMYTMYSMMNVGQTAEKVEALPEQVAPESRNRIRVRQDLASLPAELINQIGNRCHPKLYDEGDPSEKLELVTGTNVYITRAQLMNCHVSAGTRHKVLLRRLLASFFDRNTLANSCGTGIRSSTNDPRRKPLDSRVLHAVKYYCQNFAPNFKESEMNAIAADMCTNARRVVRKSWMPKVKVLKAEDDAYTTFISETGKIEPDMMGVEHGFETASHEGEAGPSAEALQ
inactive: [1] -0.014 | [3] 0.024 | [4] -0.004 | [5] -0.036
active: [2] -0.231

MYO9A isoform 4 (UniProt B2RTY4)
inactive: [1] -0.051 | [2] 0.084 | [3] -0.019 | [4] -0.03

NUB1 (UniProt Q9Y5A7)
active: [2] -0.333
inactive: [1] -0.004 | [3] -0.027 | [4] 0.031 | [5] 0.001

MYD88 isoform 6 (UniProt Q99836)
UniProt Q99836, sequence (Q99836 whole entry, looked up): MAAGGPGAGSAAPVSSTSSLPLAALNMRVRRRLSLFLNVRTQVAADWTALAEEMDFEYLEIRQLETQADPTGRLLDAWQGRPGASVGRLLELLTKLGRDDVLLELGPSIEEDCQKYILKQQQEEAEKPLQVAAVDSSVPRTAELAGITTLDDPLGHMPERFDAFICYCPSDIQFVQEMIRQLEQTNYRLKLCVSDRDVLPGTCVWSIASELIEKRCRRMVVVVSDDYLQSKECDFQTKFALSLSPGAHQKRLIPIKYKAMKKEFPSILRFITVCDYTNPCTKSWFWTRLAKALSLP
active: [2] -0.366
inactive: [1] -0.005 | [3] 0.023 | [4] -0.05 | [5] 0.033

PANK4 (UniProt Q9NVE7)
UniProt Q9NVE7, sequence (Q9NVE7 whole entry, looked up): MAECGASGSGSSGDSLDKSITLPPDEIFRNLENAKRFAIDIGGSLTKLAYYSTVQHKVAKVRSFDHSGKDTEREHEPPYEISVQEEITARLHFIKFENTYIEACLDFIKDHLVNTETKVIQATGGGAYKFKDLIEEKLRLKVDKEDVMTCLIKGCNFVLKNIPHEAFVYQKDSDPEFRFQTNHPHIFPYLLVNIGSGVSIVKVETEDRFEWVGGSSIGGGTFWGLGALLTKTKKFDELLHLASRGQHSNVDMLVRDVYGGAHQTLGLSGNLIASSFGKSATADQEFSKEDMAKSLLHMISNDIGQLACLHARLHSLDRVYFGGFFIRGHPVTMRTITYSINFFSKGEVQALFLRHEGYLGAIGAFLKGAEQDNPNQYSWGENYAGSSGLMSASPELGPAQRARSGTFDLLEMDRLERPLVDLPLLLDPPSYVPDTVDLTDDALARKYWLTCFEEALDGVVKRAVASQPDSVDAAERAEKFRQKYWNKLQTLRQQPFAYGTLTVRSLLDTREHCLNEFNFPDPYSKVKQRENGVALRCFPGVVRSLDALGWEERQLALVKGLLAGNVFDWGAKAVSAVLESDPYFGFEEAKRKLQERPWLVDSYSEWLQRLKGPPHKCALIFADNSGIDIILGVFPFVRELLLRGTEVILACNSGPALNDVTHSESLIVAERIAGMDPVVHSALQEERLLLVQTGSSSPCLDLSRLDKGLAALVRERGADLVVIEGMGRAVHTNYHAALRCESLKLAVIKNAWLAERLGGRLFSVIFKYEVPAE
inactive: [1] 0.012 | [3] -0.03 | [4] 0.055 | [5] 0.035
active: [2] -0.423

OARD1 (UniProt Q9Y530)
active: [2] -0.456
inactive: [1] -0.021 | [3] 0.051 | [4] 0.02 | [5] 0.024

NUCB2 (UniProt P80303)
UniProt P80303, sequence (P80303 whole entry, looked up): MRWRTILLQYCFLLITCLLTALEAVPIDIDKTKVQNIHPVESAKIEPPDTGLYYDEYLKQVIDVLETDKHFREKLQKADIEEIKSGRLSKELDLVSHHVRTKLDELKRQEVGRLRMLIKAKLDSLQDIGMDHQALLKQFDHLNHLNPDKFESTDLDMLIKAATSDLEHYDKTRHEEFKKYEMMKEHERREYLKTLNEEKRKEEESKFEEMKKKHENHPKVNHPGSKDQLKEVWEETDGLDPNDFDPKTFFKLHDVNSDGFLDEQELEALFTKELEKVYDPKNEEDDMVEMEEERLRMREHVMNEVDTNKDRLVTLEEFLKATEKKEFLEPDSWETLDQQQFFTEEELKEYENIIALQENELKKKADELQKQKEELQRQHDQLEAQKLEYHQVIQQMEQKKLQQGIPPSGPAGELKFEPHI
inactive: [1] 0 | [2] 0.133 | [3] -0.026 | [4] -0.007 | [5] -0.008

NCAPD2 (UniProt Q15021)
inactive: [1] -0.01 | [3] 0.01 | [4] -0.005 | [5] -0.001
active: [2] -0.332

NCAPG (UniProt Q9BPX3)
UniProt Q9BPX3, sequence (Q9BPX3 whole entry, looked up): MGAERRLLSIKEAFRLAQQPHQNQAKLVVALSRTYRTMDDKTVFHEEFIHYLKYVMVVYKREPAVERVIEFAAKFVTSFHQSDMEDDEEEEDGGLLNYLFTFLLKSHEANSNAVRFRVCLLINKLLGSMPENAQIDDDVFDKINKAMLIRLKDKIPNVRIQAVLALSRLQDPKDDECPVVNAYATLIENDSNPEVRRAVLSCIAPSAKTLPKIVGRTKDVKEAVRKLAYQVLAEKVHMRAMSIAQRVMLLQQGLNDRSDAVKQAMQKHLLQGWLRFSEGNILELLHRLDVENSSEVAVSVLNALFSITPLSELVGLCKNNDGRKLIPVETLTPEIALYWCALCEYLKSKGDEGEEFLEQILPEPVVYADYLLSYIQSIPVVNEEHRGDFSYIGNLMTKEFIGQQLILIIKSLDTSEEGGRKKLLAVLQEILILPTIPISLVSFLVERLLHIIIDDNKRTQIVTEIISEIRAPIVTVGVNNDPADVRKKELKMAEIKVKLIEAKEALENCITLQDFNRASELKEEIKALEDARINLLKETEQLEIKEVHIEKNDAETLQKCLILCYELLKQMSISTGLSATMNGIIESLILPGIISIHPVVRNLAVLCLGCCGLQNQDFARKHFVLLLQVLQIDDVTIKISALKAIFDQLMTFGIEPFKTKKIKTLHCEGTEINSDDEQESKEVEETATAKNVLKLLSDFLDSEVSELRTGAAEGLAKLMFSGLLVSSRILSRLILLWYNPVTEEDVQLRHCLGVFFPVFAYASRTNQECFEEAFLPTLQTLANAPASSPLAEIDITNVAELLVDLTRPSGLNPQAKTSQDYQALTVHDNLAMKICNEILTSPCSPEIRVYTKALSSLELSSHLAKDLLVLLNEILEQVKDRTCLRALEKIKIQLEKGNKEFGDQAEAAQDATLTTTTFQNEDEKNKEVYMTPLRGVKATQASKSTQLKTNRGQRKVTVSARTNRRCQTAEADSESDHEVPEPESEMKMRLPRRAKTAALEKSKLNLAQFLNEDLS
active: [2] -0.283
inactive: [1] -0.001 | [3] 0.029 | [4] -0.003 | [5] -0.002

NGLY1 (UniProt Q96IV0)
inactive: [1] -0.014 | [3] 0.041 | [4] 0.018 | [5] 0.034
active: [2] -0.29

NUMB (UniProt P49757)
inactive: [1] 0 | [3] -0.014 | [4] -0.066 | [5] 0
active: [2] -0.315

NUDT5 (UniProt Q9UKK9)
inactive: [1] -0.018 | [2] 0.1 | [3] -0.021 | [4] 0.02 | [5] 0.012

MSI2 (UniProt Q96DH6)
inactive: [1] 0.053 | [2] -0.046 | [3] -0.021 | [4] -0.052 | [5] 0.033

NFIC (UniProt P08651)
inactive: [1] 0.063 | [2] -0.083 | [3] -0.026 | [4] -0.032 | [5] -0.025

PARP14 (UniProt Q460N5)
UniProt Q460N5, sequence (Q460N5 whole entry, looked up): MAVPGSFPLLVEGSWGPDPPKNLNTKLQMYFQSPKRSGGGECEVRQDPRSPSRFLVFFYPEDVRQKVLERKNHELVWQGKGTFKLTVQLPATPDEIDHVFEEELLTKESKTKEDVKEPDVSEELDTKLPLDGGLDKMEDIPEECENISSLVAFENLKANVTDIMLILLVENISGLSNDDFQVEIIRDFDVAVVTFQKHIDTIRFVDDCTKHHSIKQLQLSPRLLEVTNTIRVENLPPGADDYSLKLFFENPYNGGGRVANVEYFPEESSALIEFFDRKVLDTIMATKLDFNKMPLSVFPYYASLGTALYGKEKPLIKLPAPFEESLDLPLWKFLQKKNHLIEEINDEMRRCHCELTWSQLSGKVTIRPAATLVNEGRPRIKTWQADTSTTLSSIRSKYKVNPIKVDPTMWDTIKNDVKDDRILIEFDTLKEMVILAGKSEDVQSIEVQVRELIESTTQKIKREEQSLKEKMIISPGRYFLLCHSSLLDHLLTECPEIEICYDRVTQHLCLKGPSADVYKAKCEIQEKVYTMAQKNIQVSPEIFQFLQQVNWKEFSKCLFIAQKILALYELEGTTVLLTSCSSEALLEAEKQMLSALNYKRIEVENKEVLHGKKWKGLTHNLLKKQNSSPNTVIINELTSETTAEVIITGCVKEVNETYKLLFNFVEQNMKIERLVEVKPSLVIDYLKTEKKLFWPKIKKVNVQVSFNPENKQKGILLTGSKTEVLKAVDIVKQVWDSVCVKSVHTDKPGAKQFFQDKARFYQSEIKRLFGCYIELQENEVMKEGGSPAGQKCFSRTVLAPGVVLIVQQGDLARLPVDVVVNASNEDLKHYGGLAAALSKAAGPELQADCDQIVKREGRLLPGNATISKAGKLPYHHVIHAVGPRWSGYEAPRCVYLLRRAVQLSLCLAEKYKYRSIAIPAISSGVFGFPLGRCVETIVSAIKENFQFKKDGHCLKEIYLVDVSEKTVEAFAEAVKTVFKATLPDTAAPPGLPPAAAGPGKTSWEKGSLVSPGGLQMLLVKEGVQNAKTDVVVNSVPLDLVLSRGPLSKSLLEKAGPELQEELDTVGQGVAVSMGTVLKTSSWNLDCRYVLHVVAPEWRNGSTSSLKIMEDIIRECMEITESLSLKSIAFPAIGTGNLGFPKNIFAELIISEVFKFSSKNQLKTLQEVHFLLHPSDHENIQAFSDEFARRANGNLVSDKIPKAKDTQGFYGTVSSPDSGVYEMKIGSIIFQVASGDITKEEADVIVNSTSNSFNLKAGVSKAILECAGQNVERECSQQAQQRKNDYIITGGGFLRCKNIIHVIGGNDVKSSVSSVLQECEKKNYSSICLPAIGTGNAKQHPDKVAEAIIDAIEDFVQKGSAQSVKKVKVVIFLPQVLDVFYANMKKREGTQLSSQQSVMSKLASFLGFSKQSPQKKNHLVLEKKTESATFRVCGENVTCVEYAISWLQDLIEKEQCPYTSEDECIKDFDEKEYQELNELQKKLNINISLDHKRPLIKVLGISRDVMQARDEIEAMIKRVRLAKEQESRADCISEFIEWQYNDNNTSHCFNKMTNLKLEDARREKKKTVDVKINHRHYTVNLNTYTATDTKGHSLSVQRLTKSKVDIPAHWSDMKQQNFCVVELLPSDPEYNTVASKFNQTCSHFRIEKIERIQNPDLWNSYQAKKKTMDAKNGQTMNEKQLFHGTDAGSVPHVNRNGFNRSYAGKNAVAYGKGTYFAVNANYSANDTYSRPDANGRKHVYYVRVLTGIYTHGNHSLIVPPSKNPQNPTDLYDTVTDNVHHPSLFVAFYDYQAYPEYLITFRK
active: [2] -0.391
inactive: [1] -0.006 | [3] 0.009 | [4] 0.149 | [5] -0.014

MYCBP2 (UniProt O75592)
inactive: [1] 0.031 | [3] -0.002 | [4] 0.007 | [5] -0.002
active: [2] -0.223

NCOR2 (UniProt C9J0Q5)
active: [2] -0.27
inactive: [1] 0.093 | [3] -0.016 | [4] 0.011 | [5] -0.074

NUP188 (UniProt Q5SRE5)
inactive: [1] -0.002 | [3] 0.073 | [4] -0.009 | [5] -0.003
active: [2] -0.36

PAXBP1 (UniProt Q9Y5B6)
inactive: [1] 0.02 | [2] -0.146 | [3] -0.019 | [4] -0.02 | [5] -0.043
